{"source": "PubChem BioAssay AID827", "about": "(SRMLSC, 2007)", "note": "Out of some 140,000 compounds screened, about 1,700 (1.2%) were called active.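 How the source made its calls: active means viability at or below a set limit, 4 SD under the median of all tested compounds (cut at about 3.7% in these data); inactive means the rest.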 Only a selection was taken, and actives are over-represented in it overall.", "data": [{"assay": "viability loss in PTEN-deleted colon tumor cells – cell-based, HCT116, CellTiter-Glo, primary screen (AID 827);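 further: PTEN knockout HCT116 line with beta catenin targeted HCT116 as companion control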", "details": "HCT116 PTEN-null viability, 60 h, at 10 µM, stronger effect = lower value", "values": [{"compound": "Cc1[nH]c2ccccc2c1C(=O)COC(=O)C(C)C", "viability": "112% (inactive)"}, {"compound": "CCOC(=O)c1cccnc1NC(=O)c1ccncc1", "viability": "101% (inactive)"}, {"compound": "Cc1cc(C)c2nc3nc(C)cc(C)c3c(N)c2c1", "viability": "2.26% (active)"}, {"compound": "O=C(CC(=O)Nc1ccc(Cl)c(Cl)c1)N/N=C/c1ccc(O)cc1", "viability": "86.7% (inactive)"}, {"compound": "NC(N)=N/N=C/c1ccc(OCc2ccc(Cl)cc2Cl)cc1", "viability": "1.56% (active)"}, {"compound": "O=C(Nc1ccc2c(c1)OCO2)c1ccc(N2C(=O)c3ccccc3C2=O)cc1", "viability": "93.1% (inactive)"}, {"compound": "CCC(CC)C(=O)N1CC(=O)Nc2ccc(Br)cc2C1c1ccccc1", "note": "(configuration not stated)", "viability": "71.6% (inactive)"}, {"compound": "COc1cccc(N(C(=O)C2COc3ccccc3O2)C(C(=O)NC2CCCCC2)c2ccc(O)cc2)c1", "note": "(configuration not stated)", "viability": "56.8% (inactive)"}, {"compound": "CC1CCN(c2ccc(C(=O)NCc3ccc4c(c3)OCO4)cc2[N+](=O)[O-])CC1", "viability": "85.2% (inactive)"}, {"compound": "CN1CCN(CC(=O)Nc2sc3c(c2C#N)CCC(C(C)(C)C)C3)CC1", "note": "(configuration not stated)", "viability": "3.39% (active)"}, {"compound": "Cc1cc(OCCCC(=O)NCCN2C(=O)S/C(=C\\c3cccnc3)C2=O)ccc1Cl", "viability": "78.4% (inactive)"}, {"compound": "CC(C)CCN1C(=O)c2ccc(C(=O)Nc3cccc(S(N)(=O)=O)c3)cc2C1=O", "viability": "88.8% (inactive)"}, {"compound": "Nc1nc(NCCCN2CCOCC2)nc(Nc2ccccc2)c1[N+](=O)[O-]", "viability": "63.9% (inactive)"}, {"compound": "O=C(Nc1ccc2c(c1)OCCO2)c1cnccn1", "viability": "97.3% (inactive)"}, {"compound": "O=C(CC(=O)N/N=C\\c1cccc(Cl)c1Cl)NCc1ccccc1", "viability": "90.4% (inactive)"}, {"compound": "CCC(C)NCCOCCOc1ccc(Br)cc1C", "note": "(configuration not stated)", "viability": "71% (inactive)"}, {"compound": "CSCC[C@H](NC(=O)OC(C)(C)C)C(=O)N/N=C/c1cc2ccc(C)cc2nc1Cl", "viability": "1.55% (active)"}, {"compound": "Cc1nc(-c2ccccc2)sc1C(=O)/C=C/c1ccccc1", "viability": "6.16% (inactive)"}, {"compound": "COc1cccc(NC(=O)c2ccc(Cn3cc([N+](=O)[O-])cn3)o2)c1", "viability": "86.8% (inactive)"}, {"compound": "O=C(CC1SC(=Nc2ccccc2)N(Cc2ccccn2)C1=O)Nc1cccc(Cl)c1", "note": "(configuration not stated)", "viability": "76.2% (inactive)"}, {"compound": "O=C(O)C1CC(=O)N(Cc2cccnc2)C1", "note": "(configuration not stated)", "viability": "100% (inactive)"}, {"compound": "Cc1cc2oc(C(=O)Nc3c(C)n(C)n(-c4ccccc4)c3=O)c(C)c2cc1Cl", "viability": "85% (inactive)"}, {"compound": "CN(C)CCNC(=O)Cc1ccc([N+](=O)[O-])cc1", "viability": "98.8% (inactive)"}, {"compound": "Cc1ccc(-n2nc(C)c(/C=N/NC(=O)c3cccs3)c2Cl)cc1", "viability": "55.5% (inactive)"}, {"compound": "O=C(COc1ccc(/C=N/NC(=O)c2ccc(O)cc2)cc1)Nc1ccc([N+](=O)[O-])cc1", "viability": "60.2% (inactive)"}, {"compound": "COc1ccccc1C(=O)Nc1ccc(OCc2nnc3c4ccccc4c(C)nn23)cc1", "viability": "101% (inactive)"}, {"compound": "O=C1NC(c2ccccc2)CCC1(Cl)Cl", "note": "(configuration not stated)", "viability": "95.3% (inactive)"}, {"compound": "c1ccc(-c2cc3c(NCC4COc5ccccc5O4)ncnc3s2)cc1", "note": "(configuration not stated)", "viability": "42.1% (inactive)"}, {"compound": "CCOc1ccccc1C1CC(c2cccc(NS(C)(=O)=O)c2)=NN1C(=O)c1ccccc1", "note": "(configuration not stated)", "viability": "84.5% (inactive)"}, {"compound": "Clc1cccc(CN2COc3c(cc(Cl)c4cccnc34)C2)c1", "viability": "3.76% (active)"}, {"compound": "COc1ccc(OCc2cn3c(C)cc(C)nc3n2)cc1", "viability": "99.6% (inactive)"}, {"compound": "COc1ccc(-c2cc(C(=O)NC(Cc3c[nH]c4ccccc34)C(=O)O)c(C)o2)cc1OC", "note": "(configuration not stated)", "viability": "99.7% (inactive)"}, {"compound": "Cc1cccc(NC(=O)c2sc(-c3ccccc3)nc2-c2ccc([N+](=O)[O-])cc2)c1", "viability": "73.5% (inactive)"}, {"compound": "N#C/C(C(=O)N1CCOCC1)=C1/SC(Cc2ccc(F)cc2)C(=O)N1c1ccccc1", "note": "(configuration not stated)", "viability": "89.2% (inactive)"}, {"compound": "Oc1ccc(Cl)cc1/C=N/c1nc2ccccc2[nH]1", "viability": "93.9% (inactive)"}, {"compound": "Cc1[nH]n(-c2cccc(Cl)c2)c(=O)c1/C=N/n1c(C)nc2ccccc2c1=O", "viability": "89.2% (inactive)"}, {"compound": "Cc1cccc(C)c1Nc1nnc(SCC(=O)Nc2sccc2C#N)s1", "viability": "92.1% (inactive)"}, {"compound": "CCCOc1ccc(C(=O)C(CCC(CNCC)C(=O)c2ccc(OCCC)cc2)CNCC)cc1", "note": "(configuration not stated)", "viability": "0.64% (active)"}, {"compound": "Cc1cccc(N2CCN(C(=O)c3cnn4c(C(F)F)cc(-c5ccccc5)nc34)CC2)c1C", "viability": "3.53% (active)"}, {"compound": "O=C1OC(c2ccc(Cl)cc2)=N/C1=C\\c1cccnc1", "viability": "90.6% (inactive)"}, {"compound": "O=C(CN1C(=O)NC2(CCCCCC2)C1=O)NCc1cccs1", "viability": "102% (inactive)"}, {"compound": "CCN(CC)c1ccc(S(=O)(=O)N2CCOCC2)cc1NC(=O)CSc1cccc[n+]1[O-]", "viability": "93.9% (inactive)"}, {"compound": "CC1=CC(C)(C)Nc2ccc(OC(=O)C(Cc3ccccc3)N3C(=O)C4CCCCC4C3=O)cc21", "note": "(configuration not stated)", "viability": "45.7% (inactive)"}, {"compound": "CCc1ccc(NC(=O)c2ccc(Cn3cc([N+](=O)[O-])cn3)cc2)cc1", "viability": "99% (inactive)"}, {"compound": "O=C(Nc1ccccc1)c1cc2ccccc2[nH]1", "viability": "66.4% (inactive)"}, {"compound": "CCOCCCNC(=O)C(=O)NCCCOCC", "viability": "102% (inactive)"}, {"compound": "CCc1ccc(-c2nn(-c3ccccc3)cc2CSC(=N)N)cc1", "viability": "1.62% (active)"}, {"compound": "c1ccc2[nH]c(NCCN3CCOCC3)nc2c1", "viability": "103% (inactive)"}, {"compound": "Cc1noc(C)c1COC(=O)c1cc2ccccc2cc1O", "viability": "86.5% (inactive)"}, {"compound": "Cc1nn(Cc2ccccc2)c(C)c1C(=O)NCCN1C(=O)S/C(=C\\c2ccc(F)cc2)C1=O", "viability": "97.4% (inactive)"}, {"compound": "CC(=O)NC(C)c1nc2ccccc2n1Cc1ccccc1F", "note": "(configuration not stated)", "viability": "102% (inactive)"}, {"compound": "COc1ccc(/C(N)=N/OC(=O)CCCc2ccccc2)cc1", "viability": "94.9% (inactive)"}, {"compound": "CC(C)(C)NCCCOc1ccc(Cl)cc1C(C)(C)C", "viability": "40.9% (inactive)"}, {"compound": "CC1CCCCN1C(=S)NCc1ccccc1", "note": "(configuration not stated)", "viability": "94.7% (inactive)"}, {"compound": "Cc1nc(NCCN)c(C#N)c2c1COC(C)(C)C2", "viability": "101% (inactive)"}, {"compound": "CCN1/C(=C/c2ccc3ccc(C)cc3[n+]2CC)Sc2ccccc21", "viability": "2.61% (active)"}, {"compound": "Cc1cc(C(=O)COC(=O)CNC(=O)c2ccc(F)cc2)c(C)n1Cc1ccco1", "viability": "96.4% (inactive)"}, {"compound": "O=C(CCC(=O)c1cccs1)NCc1ccccc1", "viability": "97.4% (inactive)"}, {"compound": "c1ccc2c(c1)C(=NC1CCCCC1)NC2=NC1CCCCC1", "viability": "1.88% (active)"}, {"compound": "N=c1n(CCc2ccccc2)c2ccccc2n1Cc1ccccc1F", "viability": "1.8% (active)"}, {"compound": "CCCCCNC(=O)c1cccnc1SCC(=O)Nc1ccccc1OC", "viability": "91.1% (inactive)"}, {"compound": "COCCCNC(=O)Cn1cc(/C=C(\\C#N)C(=O)N2CCN(c3ccccc3)CC2)c2ccccc21", "viability": "86.2% (inactive)"}, {"compound": "Cc1ccc(C(=O)/C=C/Nc2ccc(S(=O)(=O)Nc3onc(C)c3C)cc2)cc1", "viability": "92.7% (inactive)"}, {"compound": "Cc1ccc(NC(=O)CC2S/C(=N/N=C3\\CCCc4ccccc43)NC2=O)cc1", "note": "(configuration not stated)", "viability": "65.5% (inactive)"}, {"compound": "NC1=NN(c2cccc(C(=O)O)c2)C(=O)C1", "viability": "104% (inactive)"}, {"compound": "CC(C)(C)C(=O)N1CCC[C@@]1(CO)C(=O)O", "viability": "93.1% (inactive)"}, {"compound": "CCN(CC)CCOc1ccc2c(c1)C(=NNC(=O)c1ccccn1)c1cc(OCCN(CC)CC)ccc1-2", "viability": "0.61% (active)"}, {"compound": "O=C(Nn1c(-c2ccc(Cl)cc2)nc2ccccc2c1=O)c1cccnc1Cl", "viability": "102% (inactive)"}, {"compound": "Cc1nc(CC(=O)NNS(=O)(=O)c2ccc(F)c(Cl)c2)cs1", "viability": "95.8% (inactive)"}, {"compound": "O=C1CCCC2=C1C(c1ccccc1)n1c(s/c(=C/c3cccc(F)c3)c1=O)=N2", "note": "(configuration not stated)", "viability": "80.9% (inactive)"}, {"compound": "O=C(NNC1=NCCC1)c1cccc(S(=O)(=O)N2CCCCC2)c1", "viability": "96.7% (inactive)"}, {"compound": "CC(CC(=O)Nc1cc(C(F)(F)F)ccc1Cl)c1ccccc1", "note": "(configuration not stated)", "viability": "51.3% (inactive)"}]}]}
